Among the data in PubChem BioAssay (NCI) are growth values, retold here.

The panel holds about 83,000 compounds, 20% with a hit somewhere; the sample as a whole holds those more often.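 Values shown are percent growth following 48 h exposure of cells in 96-well plates to a single concentration of compound; below 10 was considered active.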 A number with no mark means an inactive call. Active and inactive are the calls of the source.

What all share (assay): NCI-60 one-dose screen, 48 h (100 = growth as untreated, 0 = no growth, -100 = all killed)
Common to all, as to conditions: 10 µM unless noted

Test [1] concerns NCI-H23 lung.
In test [2] the test system is NCI-H226 lung.
The test system of test [3] is HOP-62 NSCLC.
Test [4] concerns HOP-92 NSCLC.
Test [5] deals with NCI-H522 lung.
Test [6] deals with A549/ATCC NSCLC.
The test system of test [7] is 786-0 renal.
For test [8], the system named is COLO 205 colon.
Test [9] concerns DU-145 prostate.
For test [10], the system named is K-562 leukemia.
In test [11] the test system is MDA-MB-231 breast.
In test [12] the test system is RXF 393 renal.
The test system of test [13] is SF-268 CNS.
The subject of test [14] is SF-295 CNS.
Test [15] concerns SF-539 CNS.
In test [16] the test system is UACC-257 melanoma.
Test [17] has as its system M14 melanoma.
In test [18] the test system is NCI-H322M lung.
Test [19] has as its system NCI-H460 lung.
Test [20] relates to MALME-3M melanoma.

On to `Cc1ccc(N2C(=O)C=CC2=O)cc1`, for which the growth in [1] was 106%; in test [2] it was 90.9%; in test [3], 107%; in [4] it was 82.9%; in test [5], 74.8%; in test [6], 92%. For the same compound, the growth in test [7] was 99.1%; in [8] it was 83.6%; in test [9], 119%; in test [10], 0.664% (active); in test [11], 97.6%; in test [12], 99.7%. Moreover, the growth in [13] was 106%; in test [14], 115%; in [15], 112%; in test [16], 103%; in test [17], 101%.
On to `OC(CSc1ccccc1)CN1CCN(c2ccc(Cl)cc2)CC1` (stereo unspecified), for which the growth in test [1] is 107%; in [2], 91.7%; in [18] it was 110%; in test [19] it was 109%; in test [4], 63.8%; in [5] it was 90.3%. Moreover, the growth is 98.4% in test [6]; 95.3% in test [7]; 107% in [8]; 110% in [9]; 78.3% in [10]; 94.7% in test [11]. Besides, the growth in test [12] is 95.7%; in [13], 103%; in test [14] it was 94.3%; in test [15], 96.8%; in [16], 101%; in test [17] it was 100%.
Consider `N#Cc1c2ccccc2nc2ccccc12`, for which the growth in test [1] was 100%; in [2] it was 93.8%; in [18], 110%; in test [19], 101%; in test [5], 101%; in test [6], 92.8%. The growth in [7] is 97.7%; in test [8], 107%; in [9] it was 112%; in test [10] it was 106%; in [11], 99.4%; in test [13], 105%. The growth in test [14] is 98.7%; in [16], 95.2%; in test [17], 120%.
Turning to `S=C1SCN(Cc2cccs2)CN1Cc1cccs1`, the growth was 107% in test [1]; 99.4% in test [18]; 122% in test [3]; 101% in test [19]; 79.9% in test [4]; 46.7% in [5]. In addition, the growth was 96.8% in [6]; 102% in test [7]; 108% in test [8]; 110% in test [9]; 63.6% in [10]; 107% in test [20]. The growth in test [11] is 93.4%; in [12], 104%; in test [13] it was 100%; in [14], 104%; in test [15] it was 96.8%; in test [16] it was 94.5%. Besides, the growth in test [17] is 94.3%.
With `O=C(c1ccccc1)C(Br)C(Br)c1ccccc1` (stereo unspecified), the growth in test [1] is 104%; in test [2], 109%; in [18] it was 121%; in test [19], 103%; in [4], 46%; in test [6], 99.2%. Besides, the growth was 6.72% (active) in test [8]; 94.7% in test [9]; 6.6% (active) in test [10]; -3.62% (active) in [20]; 112% in [11]; 33.6% in test [12]. Also, the growth was 102% in test [13]; 82.4% in test [14]; 108% in [15]; 17.3% in [16]; 2.17% (active) in test [17].
Turning to `CCCCCCCCCCCCCCCc1ccc(C(=O)C[n+]2ccccc2)cc1`, the growth in test [1] was -62% (active); in test [2], -6.49% (active); in [3], -99% (active); in test [4], -87.1% (active); in test [5], -90.2% (active); in test [6], -95% (active). Also, the growth in [8] was -90.5% (active); in test [9], -97.6% (active); in test [10] it was -81.6% (active); in test [11], -53.8% (active); in [13] it was -87% (active); in test [14] it was -74.8% (active). Moreover, the growth in test [15] is -98.4% (active); in test [16] it was -76.3% (active); in [17], -90.4% (active).
Turning to `CC1(O)CCCCCC1`, the growth is 98.4% in [1]; 99.1% in [2]; 93.1% in test [18]; 107% in test [19]; 112% in [5]; 103% in test [6]. Moreover, the growth is 95.7% in test [7]; 107% in test [8]; 106% in test [9]; 85.3% in [10]; 117% in test [20]; 106% in [11]. Moreover, the growth in [12] is 108%; in test [13] it was 101%; in test [14], 98.7%; in [15] it was 102%; in test [16] it was 101%; in test [17] it was 96.2%.
With `CC(=O)c1ccc2c(c1)CCc1ccccc1-2`, the growth is 107% in [1]; 94.7% in [2]; 116% in test [18]; 107% in test [19]; 95.3% in [4]; 110% in test [5]. The growth was 91% in test [6]; 83.7% in test [7]; 110% in test [8]; 115% in test [9]; 115% in test [10]; 109% in test [11]. Further, the growth is 97.4% in test [12]; 101% in test [13]; 94.2% in test [14]; 96.8% in test [15]; 98.2% in test [16]; 107% in test [17].
As for `CC(CSc1n[nH]c(=S)s1)c1ccccc1` (stereo unspecified), the growth was 106% in test [1]; 118% in test [18]; 108% in test [3]; 114% in [19]; 101% in test [4]; 79.3% in test [5]. Also, the growth in test [6] was 103%; in test [7], 111%; in test [8], 105%; in test [9], 117%; in [10], 103%; in test [20], 110%. In addition, the growth is 103% in test [11]; 118% in [12]; 109% in test [13]; 106% in test [14]; 119% in test [15]; 112% in test [16]. In test [17], the growth was 106%.
